Compound activity: PubChem BioAssay, several laboratories
Rows were chosen to be rich in hits. Some 2.4% of all compounds tested hit in one or more screens of this group.
SENP6 inh – SENP6 protease inhibitors, primary screen, biochemical, luminescence, uHTS | Recombinant SENP6 catalytic domain, aminoluciferin luminescence | inhibition, % at 10 µM | 330,000 tested, 1.8% active | AID 2599, 2010;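 active means inhibition above about 50% at the single tested dose, limit read from the data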;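 further: plate controls were DMSO wells with enzyme for no effect and DMSO wells lacking enzyme for full effect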
SENP8 block-1 – SENP8 protease inhibitors, primary screen, biochemical, luminescence | inhibition, % at 10 µM | 330,000 tested, 1.2% active | purified SENP8, Z-RLRGG-aminoluciferin cleavage | Sentrin-specific protease 8 (Homo sapiens), Q96LD8 | AID 2540, 2010; in the data active means inhibition above about 50%
SENP8 block-2 – human SENP8 protease inhibitors, primary screen, biochemical, fluorescence, Nedd8 protein substrate, uHTS; Sentrin-specific protease 8 (Homo sapiens), Q96LD8; recombinant SENP8; inhibition, % at 20 µM; 360,000 tested, 0.64% active; in the data active means inhibition mostly above about 40%, no sharp cut-off; inactive means mostly below about 27%
Platelet DG rel – inhibitors of platelet dense granule secretion, primary screen, cell-based, MLPCN, human platelets | human platelet-rich plasma, SFLLRN dense granule ATP release, luminescence | inhibition, %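 (compounds screened at 7.5 µM in platelet-rich plasma)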 | 300,000 tested, 0.22% active | AID 1663, 2009;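 active means mean replicate score, as percent of positive control, at or above 50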
SENP7 block – SENP7 protease inhibitors, primary screen, biochemical, luminescence, uHTS | recombinant SENP7, Z-RLRGG-aminoluciferin luminescence, 40 min | inhibition, % at 5 µM | 330,000 tested, 1.5% active | AID 434973, 2010;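 active means inhibition above about 50% at the single test dose, limit read from the data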;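 further: plate controls were DMSO with enzyme for no effect and no enzyme buffer wells for full effect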
Target sequence (Q9BQF6 706-1050 limits assumed): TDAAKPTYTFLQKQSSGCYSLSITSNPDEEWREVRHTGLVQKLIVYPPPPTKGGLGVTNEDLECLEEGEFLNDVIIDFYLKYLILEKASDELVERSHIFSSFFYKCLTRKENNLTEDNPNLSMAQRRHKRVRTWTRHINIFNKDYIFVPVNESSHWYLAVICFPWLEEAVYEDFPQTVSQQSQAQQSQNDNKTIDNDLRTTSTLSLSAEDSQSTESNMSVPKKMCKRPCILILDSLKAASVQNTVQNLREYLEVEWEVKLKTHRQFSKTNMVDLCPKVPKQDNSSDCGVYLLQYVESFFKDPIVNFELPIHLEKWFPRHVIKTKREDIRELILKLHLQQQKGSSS
SENP8 conf – human SENP8 protease inhibitors, confirmation, biochemical, Nedd8 protein substrate, single concentration; shares compounds with SENP8 block-2; purified SENP8, Nedd8-AMC/pro-Nedd8 cleavage fluorescence, 30 min; inhibition, % at 25 µM; 1,400 tested, 15% active; AID 624319, 2012; in the data active means inhibition mostly above about 39%, no sharp cut-off; inactive means mostly below about 34%
Numbers without * were called inactive; · = no result shown.

SMILES	SENP6 inh	SENP8 block-1	SENP8 block-2	Platelet DG rel	SENP7 block	SENP8 conf
CSc1cccc(NC(=S)N(CCCN2CCCC2)Cc2cccs2)c1	-2.1	0.7	45.7*	-3.8	-4.7	-3.8
CC(=O)N1N=C(c2ccccc2OC(=O)/C=C/c2ccccc2)CC1c1ccccc1 (centres undefined)	-9.4	-5.3	·	-11.6	0.7	·
Cc1cc(NC(=O)c2cccs2)ncc1NC(=O)c1cccc(F)c1	-6.4	13.3	-47.5	1.9	32.6	·
COc1cccc(C(=O)Nc2ccc3[nH]ncc3c2)c1	16.8	16.3	14.9	9.1	6.5	·
Cc1nn(CC(=O)O)c(C)c1C	-25.7	-1.2	12.2	0.3	-5.9	·
CCC(NC(=S)NCc1ccccc1)C(=O)O (centres undefined)	1.0	-1.0	47.7*	10.5	-0.2	35.0
CCOc1ccc(OCC)c(NC(=O)CCSCCc2ccccn2)c1	5.7	1.3	4.2	13.9	-1.8	·
O=C(CNC(=O)c1ccc2c(c1)OCCO2)N=Nc1c(O)[nH]c2ccccc12	-2.1	3.5	16.3	-2.8	-2.2	·
Cc1cc(O)c(C(C)C)cc1N=Cc1ccc([N+](=O)[O-])cc1	·	·	94.9*	·	·	10.7
COc1cc2c(cc1OC)C(=O)N(C)CC2	2.8	-0.9	41.8*	-3.6	5.2	2.7
O=C(COC(=O)c1cnccn1)c1ccc(OC(=O)c2ccccc2)cc1	15.0	0.2	20.8	-0.7	7.3	·
C=CCN=C(NC#N)SC	2.7	0.0	19.9	15.2	-0.4	·
COc1ccc(/C=C/C(=O)NC(=S)Nc2ccc(N3CCN(C(C)=O)CC3)cc2)cc1	-7.1	-2.5	51.0*	8.1	1.8	12.6
NC(=O)c1ccccc1OCC(=O)Nc1ccc2c(c1)OCCO2	-31.9	-17.8	13.0	·	-15.5	·
CCOc1ccc(N(CC(=O)NCc2ccccc2OC)S(C)(=O)=O)cc1	10.0	1.4	11.6	0.4	5.8	·
O=C(O/N=C\c1ccc(N2CCCCC2)c([N+](=O)[O-])c1)c1cccc(Cl)c1	1.2	-0.6	59.4*	-2.8	6.8	15.0
CCc1nc2ccccc2c(C(=O)OCCN2C(=O)c3ccccc3C2=O)c1C	1.2	5.4	42.3*	0.1	3.1	32.4
C[C@]12CCC[C@H](O1)[C@H]([C@@H](O)c1ccccc1)O2	-17.8	-3.1	17.7	·	7.3	·
COc1ccccc1C(C)Nc1ccc(S(=O)(=O)N2CCN(C)CC2)cc1[N+](=O)[O-] (centres undefined)	15.6	6.0	39.1*	·	-1.3	12.9
CCC(=O)c1ccc(OCc2cn(CC(=O)c3ccc(O)cc3)nn2)cc1	·	·	32.4*	·	·	40.6*
O=C(CSCc1c(F)cccc1F)Nc1ccccc1	2.4	3.7	17.9	-4.2	6.7	·
CC(=O)C1=C(C)NC(C)=C(C(C)=O)C1c1ccccc1	2.0	10.8	41.2*	-0.6	-0.4	11.3
S=C(Nc1cccc(Cl)c1)N(CCCN1CCCC1)Cc1cccn1Cc1ccc(Cl)cc1	-7.9	-0.6	40.3*	-5.2	1.9	29.2
O=C(NCc1ccc2c(c1)OCO2)C(c1ccco1)N(C(=O)c1csnn1)c1ccccc1 (centres undefined)	-5.3	8.0	40.6*	7.4	-1.8	1.2
c1ccc(CN(Cc2cccs2)C(c2cccs2)c2nnnn2C2CCCC2)cc1 (centres undefined)	-2.2	-6.4	42.7*	0.0	-1.7	11.6
O=C(Cn1c(=O)n(CCC(=O)N2CCc3ccccc3C2)c(=O)c2ccccc21)NCC1CCCO1 (centres undefined)	·	·	62.5*	-0.7	·	16.3
CC(=O)Nc1ccccc1NC(=O)C/C(C)=N/NC(=O)c1ccc([N+](=O)[O-])c(Cl)c1	-4.2	-8.9	40.2*	16.3	-4.0	7.9
O=C(c1ccccc1C(=O)N1CCN(c2ccccc2)CC1)N1CCN(c2ccccc2)CC1	9.9	4.0	49.2*	3.1	3.7	17.8
CC(=O)N1CCN(c2ccc(NC(=S)NC(=O)/C=C/c3ccccc3)cc2)CC1	-7.4	0.4	·	-6.1	4.0	·
CC(C)CC(N)c1csc(Nc2ccc(C(=O)NCCO)cc2)n1 (centres undefined)	·	·	-110.9	·	·	·
